Assay results: PubChem BioAssay (NCATS)
Results filed as inconclusive are left out. A call without a number means that no potency is given here. Calls of active or inactive are those of the source. The call rests on the fitted dose curve; in most records, active means well fitted cell-killing curve with a large enough effect; inconclusive means small, poorly fitted or top-dose-only effect; inactive means flat fitted curve, though single readings scatter.

assay: qHTS of pediatric cancer cell lines to identify multiple opportunities for drug repurposing: Primary screen for U-2 OS cells (AID 1347096); details: U-2 OS viability, CellTiter-Glo luminescence, 48 h; series mostly up to 46 µM; further: nearly all actives have a fitted effect of over 50% in size
Excerpt: Drug repurposing or repositioning has been offered as a strategy for drug development in oncology programs. This approach has special potential for childhood cancers and other rare or orphan diseases, where the expected return on new drug development has been a disincentive to pharmaceuticals.
In this project we exploit the poly-pharmacology of drugs to discover new indications via phenotypic screening of a panel of 19 well-characterized cell lines derived from solid tumors seen in children and adolescents. The goal is to identify approved drugs with previously unrecognized anticancer properties that has the potential to reveal new mechanisms and biological processes involved in carcinogenesis or drug resistance. We employed a titration-based paradigm (quantitative high-throughput screening or qHTS), where all compounds were tested at multiple concentrations for their effect on cell viability. Concentration-response curves (CRCs) were derived directly from the primary screen, and both potency and efficacy values were used to identify compounds with robust bioactivity profiles. We screened the NIH Chemical Genomics Center (NCGC) Pharmaceutical Collection (NPC) and Mechanism Interrogation Plate (MIPE) small molecule collections of approved and investigational compounds against these cell lines; and measured metabolically active cells after 48 hours of compound treatment as a proxy for cell viability.
Assay Submitter: Nathalia J. Martinez, National Center for Advancing Translational Sciences, National Institutes of Health, Rockville, MD, USA; email: natalia.martinez@nih.gov
[1] Shen, M et al. Quantitative high-throughput phenotypic screening of pediatric cancer cell lines identifies multiple opportunities for drug repurposing. Oncotarget 2017 Dec 19;9(4):4758-4772. PMID 29435139.
The cells were obtained from University of North Carolina (UNC), Pediatric Preclinical Testing Program (PPT), and Coriell Institute (CI).
qHTS cell viability assay:
Cells were assayed in growth media at a density of 500-1,000 cells/well. Five microliters of cells were dispensed into 1,536-well, white, solid-bottom, TC-treated plates (Greiner Bio One) using a multidrop dispenser and incubated at 37 degrees C, 5% CO2, under a humidified atmosphere for 5 hours. Twenty-three nanoliters of compounds and controls (neutral control DMSO or positive control bortezomib at final concentration of 2.3 µM) were subsequently transferred by Kalypsys pintool. For primary screens, the MIPE collection was tested at 11-point dilutions (final concentrations range from 0.78 nM to 46 µM) and the NPC collection at 8-point dilutions (final concentrations range from 0.59 nM to 46 µM). Compounds tested in follow-up screens were assayed at 11-point dilutions. Cells were incubated for 48 hours, followed by addition of 3 µL of CellTiter-Glo (Promega). After a 15 min incubation at room temperature, samples were analyzed for luminescence intensity using a ViewLux High-throughput CCD imager equipped with clear filters.
Potency means the concentration at half of the fitted maximal effect.

Row | SMILES | Potency
1 | Cc1ccccc1OCC(O)CO (stereo not given) | inactive
2 | COc1ccc(CCN(C)CCCN2CCc3cc(OC)c(OC)cc3CC2=O)cc1OC | inactive
3 | CCCCC(CC)CN1CN(CC(CC)CCCC)CC(C)(N)C1 (stereo not given) | inactive
4 | CC(=O)O[C@]1(C(C)=O)CC[C@H]2[C@@H]3C=C(Cl)C4=CC(=O)CC[C@]4(C)[C@H]3CC[C@@]21C | inactive
5 | Cc1cn([C@H]2C[C@H](F)[C@@H](CO)O2)c(=O)[nH]c1=O | inactive
6 | CC(C)[C@@H]1CC[C@@H](C)CC1=O | inactive
7 | O=S(c1cc(Cl)cc(Cl)c1O)c1cc(Cl)cc(Cl)c1O | inactive
8 | CC(C)[N+](C)(C)CC(O)COc1cccc2ccccc12 (stereo not given) | inactive
9 | Cc1ncc(CO)c(C=O)c1O | inactive
10 | CN(CCCN1c2ccccc2CCc2ccccc21)CC(=O)c1ccc(Cl)cc1 | inactive
11 | C[N+]12CCC(CC1)C(OC(=O)C(O)(c1ccccc1)c1ccccc1)C2 (stereo not given) | inactive
12 | CCc1oc2ccccc2c1C(=O)c1cc(Br)c(O)c(Br)c1 | inactive
13 | CC[C@]12CCCN3CCc4c(n(c5ccccc45)C(=O)C1)[C@@H]32 | inactive
14 | NC(=O)n1c(O)c(C(=O)c2cccs2)c2cc(Cl)ccc21 | inactive
15 | O=C(O)c1ccc(S(=O)(=O)N(Cl)Cl)cc1 | inactive
16 | C=C[C@H]1CN2CC[C@H]1C[C@H]2[C@H](O)c1ccnc2ccc(OC)cc12 | inactive
17 | C/C=C/C=N/NC(=O)c1ccncc1 | inactive
18 | CC(=O)OCC1=C(C(=O)O)N2C(=O)[C@@H](NC(=O)CSc3ccncc3)[C@H]2SC1 | inactive
19 | O=C(O)P(=O)(O)O | inactive
20 | CC(=O)O[C@]1(C(C)=O)CC[C@H]2[C@@H]3C=C(C)C4=CC(=O)CC[C@]4(C)[C@H]3CC[C@@]21C | inactive

Row | SMILES | Potency
21 | CCOC(=O)C(C#N)=C(c1ccccc1)c1ccccc1 | inactive
22 | Cc1ccc(-c2ncc(Cl)cc2-c2ccc(S(C)(=O)=O)cc2)cn1 | inactive
23 | O=S(=O)(O)c1ccc(O)cc1 | inactive
24 | CC(O)Cn1cnc2c1c(=O)n(C)c(=O)n2C (stereo not given) | inactive
25 | CCN(CC)CCOc1ccc2c(c1)C(=O)c1cc(OCCN(CC)CC)ccc1-2 | inactive
26 | Cc1cc2c(OCC(CNC(C)(C)C)OC(=O)c3ccccc3)cccc2[nH]1 (stereo not given) | inactive
27 | O=C(O)CCNC(=O)c1ccccc1 | inactive
28 | CC(C)Nc1cccnc1N1CCN(C(=O)c2cc3cc(NS(C)(=O)=O)ccc3[nH]2)CC1 | inactive
29 | CC(C)Cc1ccc(CC(=O)O)cc1 | inactive
30 | NCc1ccccc1Sc1ccccc1CO | inactive
31 | CCN1/C(=C/C=C/c2sc3ccccc3[n+]2CC)Sc2ccccc21 | 9.2 µM (active)
32 | Cc1cccc(C)c1NC(=O)c1ccccc1C(=O)O | inactive
33 | OCc1ccccn1 | inactive
34 | O=C(CN1CCN(Cc2ccc3c(c2)OCO3)CC1)N1c2ccccc2Sc2ccccc21 | inactive
35 | O=[N+]([O-])c1ccc(/C=N\O)o1 | inactive
36 | CN(C)CCOC(=O)C(c1ccccc1)C1(O)CCCC1 (stereo not given) | inactive
37 | Nc1ccc(S(=O)(=O)NCc2ccccc2)cc1 | inactive
38 | Nc1nc(N)c(-c2ccccc2)s1 | inactive
39 | CCNC(=O)/C=C/c1cccc(Br)c1 | inactive
40 | CCOC(=O)Nc1ccc2c(c1)N(C(=O)CCN1CCOCC1)c1ccccc1S2 | inactive
